# Assay results: PubChem BioAssay (Tox21)
# Records with an inconclusive call do not appear. Unmarked numbers belong to inactive results. Calls come from the whole dose curve; as a rule, active = well fitted activation curve with a large enough effect in the signal ratio in the repeat runs (not every such curve was filed as active); inconclusive = weak or mixed curves; inactive = flat fitted curve, though single readings scatter; the % refers to the signal ratio.
# Assay: qHTS assay to identify small molecule agonists of H2AX (AID 1224845)
# Conditions: CHO-K1 phospho-H2AX Ser139 HTRF, 3 h; series mostly up to 154 µM; activation (H2AX phosphorylation): at the top concentration
# Source text: National Center for Advancing Translational Sciences [NCATS]
# NIH Chemical Genomics Center [NCGC]
# U.S. Environmental Protection Agency [EPA]
# National Institutes of Environmental Health Sciences [NIEHS]
# National Toxicology Program [NTP]
# U.S. Food and Drug Administration [FDA]
# HTRF phospho-H2AX (Ser139) assay (Cisbio Bioassays, US) enables the quantitative detection of the histone variant H2AX when phosphorylated on serine 139. When double-stranded DNA breaks, either by ionizing radiation or endogenous physiological processes, H2AX becomes phosphorylated at Ser139. This phospho-Ser139 serves as a sensitive biomarker for the detection of such breaks, localizing the site of DNA repair. So, HTRF phospho-H2AX Ser139 is a pertinent assay to study genome stability, the cell cycle, DNA repair, and it serves as a biomarker for cancer, and to understand aging. Wild type CHO-K1 cells were used to identify the inducers of Phospho-H2AX Ser 139 from the Tox21 10K compound collections.
# Tox21 Assay Protocol Summary:
# The CHO-K1 cells suspended in culture medium containing 10% FBS were dispensed at 1000 cells/ 3 ul/well in 1536-well white wall/solid bottom plates (Greiner Bio-One North America, NC) using a Multidrop Combi (Thermo Fisher Scientific Inc., Waltham, MA). After the assay plates were incubated at 37C overnight, 23 nl of compounds at 15 concentrations (from 5-48 columns) or positive control (from 1 to 4 columns) were transferred to the assay plates using a Pintool station (Wako, San Diego, CA) into each well resulting in a final DMSO concentration of 0.76%. After 3hr incubation at 37C, 1 uL/well Supplemented Lysis buffer (diluted 100 fold blocking reagent in lysis buffer) (HTRF Phospho-H2A.X (S139) Assay kit from Cisbio US Inc., Bedford, MA) was added using a Flying Reagent Dispenser (FRD) (Aurora Discovery, CA). After 10sec spin at 1000 rpm in a plate centrifuge, the assay plates were incubated at room temperature for 30 min. Then followed by the addition of 1 uL/well detection buffer (containing a mixture of two antibodies, one labeled with cryptate, Anti pH2AX (S139)-K and another labeled with d2, Anti H2AX-d2) using FRD. After incubation at room temperature for 24 hr, the time resolved fluorescence at excitation 320 nm and emissions at 665 nm and 620 nm was measured using an Envision plate reader (PerkinElmer, Waltham, MA).
# % is set by controls: 0 for no effect and ±100 for the full control effect.
row,SMILES,activation (H2AX phosphorylation)
1,CCN(CCO)CCn1c(Cc2ccccc2)nc2c1c(=O)n(C)c(=O)n2C,-1.35% [at 70.9 µM]
2,C#CCOC(=O)/C=C(C)/C=C/CC(C)CCCC(C)C (stereo not given),-3.21%
3,C1CN2CCC1CC2,0.581% [at 70.9 µM]
4,N#CN=C1SCCN1Cc1ccc(Cl)nc1,-0.43%
5,NNC(N)=O,-0.934%
6,CC(C)(O)C(Cl)(Cl)Cl,-0.438% [at 70.9 µM]
7,CC(Cc1ccccc1)NCCn1cnc2c1c(=O)n(C)c(=O)n2C (stereo not given),-4.08%
8,CCSC(=O)Cl,1.43%
9,CC(=O)OCC1=C(C(=O)O)N2C(=O)[C@@H](N)[C@H]2SC1,0.102% [at 31.6 µM]
10,Cc1ccc2c(c1)C1CN(C)CCC1N2 (stereo not given),-0.451% [at 31.6 µM]
11,C=CC(=O)OCCN(C)C,2.55%
12,CC(C)[C@]12CC(=O)[C@H](C)[C@H]1C2,-3.28%
13,CN1C(=O)COc2c(C(=O)NC3CN4CCC3CC4)cc(Cl)cc21 (stereo not given),0.067% [at 70.9 µM]
14,CC(O)CCl (stereo not given),-1.72%
15,N#CN,-2.31% [at 401 µM]
16,CCCCOC(C)=O,0.0872%
17,C[C@H](N)C(=O)c1ccccc1,-0.109%
18,O=C(O)C(Cl)Br (stereo not given),1.19%
19,CC(C)NCC(O)c1ccc([N+](=O)[O-])cc1 (stereo not given),0.292% [at 70.9 µM]
20,O=C(O)CBr,3.48%

row,SMILES,activation (H2AX phosphorylation)
1,O=c1[nH]c2ccccc2n1C1CCNCC1,0.753% [at 70.9 µM]
2,CNC(=O)NC(O)C(Cl)(Cl)Cl (stereo not given),2.68% [at 70.9 µM]
3,N#CC(Br)(Br)C(N)=O,0.924%
4,CN=CNc1ccc(C)cc1C,0.345%
5,CC(Cc1ccccc1)NCCCCl (stereo not given),0.354% [at 70.9 µM]
6,CCCN1CCC[C@@H]2Cc3nc(N)ncc3C[C@H]21,0.154% [at 70.9 µM]
7,O=c1[nH]c2ccccc2o1,0.68%
8,C=C(Cl)CCl,-1.48%
9,CCC(C)(C#N)N=NC(C)(C#N)CC (stereo not given),1.38%
10,O=P(O)(O)c1ccccc1,-0.0043%
11,O=CCCl,0.0164%
12,CC(C)(C)NC[C@H](O)c1ccc(O)cc1Cl,-4.66% [at 70.9 µM]
13,CNC(=O)O/N=C(/CSC)C(C)(C)C,-0.877%
14,CCCCCCCC(=O)Cl,-0.532%
15,C=C(C)[C@H]1CN[C@H](C(=O)O)[C@H]1CC(=O)O,-0.922% [at 70.9 µM]
16,O=C(NC(O)C(Cl)(Cl)Cl)NC(O)C(Cl)(Cl)Cl (stereo not given),2.33% [at 70.9 µM]
17,COc1ccccc1OC,1.05%
18,CCOc1cc(OP(=S)(OC)OC)nc(CC)n1,-0.235%
19,CCOC(=O)C(Cl)Cc1cc(-n2nc(C)n(C(F)F)c2=O)c(F)cc1Cl (stereo not given),-1.59%
20,C=C1CC[C@@]2(O)[C@H]3Cc4ccc(O)c5c4[C@@]2(CCN3CC2CC2)[C@H]1O5,-2.25% [at 70.9 µM]
